# Measurements reported in PubChem BioAssay AID1159580 (chemical genetic matrix, 2015).
# “And” between values parts separate entries of the source, which are not always exact repeats. Equal entries are not always repeated. In all, about 5,500 compounds went through this assay and about 2,000 (36%) were called active. Inconclusive results (about 18%) are left out. The list shows a part of the results. A number with no mark means an inactive call. No stated cut-off is given here; in the data, active means normalized growth mostly below about 0.91 (no sharp cut-off); inconclusive means no clear call, values can overlap the other calls; inactive means mostly above about 0.92.
# Experiment: chemical genetic growth profiling, strain panel (AID 1159580);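 further: tested at 20 µM; growth read once vehicle control cultures reached saturation at 30 °C; 1 = growth at the plate median or of vehicle wells; lower values mean less growth of the strain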
# Details: S. cerevisiae deletion strains, growth OD
compound,measurement,setting,value
Cc1cc(NC(=O)C2=C(O)c3ccccc3S(=O)(=O)N2C)no1,normalized growth,"locus YAL021C, strain ccr4, hits give low values",0.959
same,normalized growth,"locus YAL026C, strain drs2, hits give low values",0.97
same,normalized growth,"locus YAL030W, strain snc1, hits give low values",0.969
same,normalized growth,"locus YBL061C, strain skt5, hits give low values",0.965
same,normalized growth,"locus YBR009C, strain hhf1, hits give low values",0.961
same,normalized growth,"locus YBR021W, strain FUR4, hits give low values",1.01
same,normalized growth,"locus YBR023C, strain chs3, hits give low values",0.967
same,normalized growth,"locus YBR171W, strain sec66, hits give low values",0.926
same,normalized growth,"locus YBR229C, strain ROT2, hits give low values",0.991
same,normalized growth,"locus YBR231C, strain swc5, hits give low values",0.972
same,normalized growth,"locus YBR279W, strain paf1, hits give low values",0.992
same,normalized growth,"locus YCL011C, strain gbp2, hits give low values",0.982
same,normalized growth,"locus YCL016C, strain dcc1, hits give low values",0.968
same,normalized growth,"locus YCL029C, strain bik1, hits give low values",0.958
same,normalized growth,"locus YCL069W, strain vba3, hits give low values",0.963
same,normalized growth,"locus YCR088W, strain abp1, hits give low values",0.964
same,normalized growth,"locus YDL005C, strain med2, hits give low values",0.984
same,normalized growth,"locus YDL035C, strain GPR1, hits give low values",0.981
same,normalized growth,"locus YDL040C, strain nat1, hits give low values",0.964
same,normalized growth,"locus YDL074C, strain BRE1, hits give low values",1.03
same,normalized growth,"locus YDL101C, strain DUN1, hits give low values",0.997
same,normalized growth,"locus YDL134C, strain PPH21, hits give low values",0.995
same,normalized growth,"locus YDL185W, strain tfp1, hits give low values",0.876 (active)
same,normalized growth,"locus YDL192W, strain arf1, hits give low values",0.952
same,normalized growth,"locus YDR001C, strain nth1, hits give low values",0.95
same,normalized growth,"locus YDR069C, strain doa4, hits give low values",0.99
same,normalized growth,"locus YDR101C, strain arx1, hits give low values",1.01
same,normalized growth,"locus YDR137W, strain rgp1, hits give low values",1
same,normalized growth,"locus YDR150W, strain NUM1, hits give low values",0.975
same,normalized growth,"locus YDR159W, strain sac3, hits give low values",0.983
same,normalized growth,"locus YDR162C, strain NBP2, hits give low values",0.961
same,normalized growth,"locus YDR195W, strain ref2",0.965
same,normalized growth,"locus YDR297W, strain sur2, hits give low values",0.973
same,normalized growth,"locus YDR318W, strain mcm21, hits give low values",0.966
same,normalized growth,"locus YDR334W, strain swr1, hits give low values",0.963
same,normalized growth,"locus YDR335W, strain msn5, hits give low values",0.964
same,normalized growth,"locus YDR388W, hits give low values",0.945
same,normalized growth,"locus YDR392W, strain spt3, hits give low values",0.905
same,normalized growth,"locus YDR502C, strain sam2, hits give low values",0.98
same,normalized growth,"locus YEL003W, strain gim4, hits give low values",0.959
same,normalized growth,"locus YEL037C, strain rad23, hits give low values",0.961
same,normalized growth,"locus YEL061C, strain CIN8 (second series), hits give low values",0.951
same,normalized growth,"locus YEL061C, strain CIN8, hits give low values",0.977
same,normalized growth,"locus YER015W, strain faa2, hits give low values",0.98
same,normalized growth,"locus YER016W, strain bim1, hits give low values",0.946
same,normalized growth,"locus YER110C, hits give low values",0.937
same,normalized growth,"locus YER111C, strain swi4, hits give low values",0.962
same,normalized growth,"locus YER155C, strain BEM2 (second series), hits give low values",0.976
same,normalized growth,"locus YER155C, strain BEM2, hits give low values",0.975
same,normalized growth,"locus YER167W, strain BCK2, hits give low values",0.985
same,normalized growth,"locus YFR010W, strain ubp6, hits give low values",1
same,normalized growth,"locus YGL078C, strain dbp3, hits give low values",0.965
same,normalized growth,"locus YGL086W, strain mad1, hits give low values",0.999
same,normalized growth,"locus YGL167C, strain pmr1, hits give low values",0.978
same,normalized growth,"locus YGL173C, strain kem1, hits give low values",0.984
same,normalized growth,"locus YGL227W, strain vid30, hits give low values",0.973
same,normalized growth,"locus YGL240W, strain doc1, hits give low values",0.995
same,normalized growth,"locus YGL248W, strain PDE1, hits give low values",0.994
same,normalized growth,"locus YGL253W, strain hxk2, hits give low values",0.957
same,normalized growth,"locus YGR078C, strain PAC10, hits give low values",0.995
same,normalized growth,"locus YGR135W, strain pre9, hits give low values",0.929
same,normalized growth,"locus YGR252W, strain gcn5, hits give low values",0.998
same,normalized growth,"locus YHR013C, strain ard1, hits give low values",0.98
same,normalized growth,"locus YHR027C, strain rpn1, hits give low values",0.97
same,normalized growth,"locus YHR030C, strain SLT2, hits give low values",0.965 and 0.916
same,normalized growth,"locus YHR079C, strain IRE1 (second series), hits give low values",0.939
same,normalized growth,"locus YHR079C, strain IRE1, hits give low values",0.93
same,normalized growth,"locus YHR094C, strain hxt1, hits give low values",0.945
same,normalized growth,"locus YHR129C, strain ARP1, hits give low values",0.972
same,normalized growth,"locus YHR142W, strain chs7, hits give low values",0.991
same,normalized growth,"locus YHR200W, strain rpn10, hits give low values",0.947
same,normalized growth,"locus YIL066C, strain RNR3, hits give low values",1.01
same,normalized growth,"locus YIL073C, strain SPO22, hits give low values",0.881
same,normalized growth,"locus YIL125W, strain kgd1, hits give low values",0.939
same,normalized growth,"locus YIR030C, strain dcg1, hits give low values",0.928
same,normalized growth,"locus YJL092W, strain hpr5, hits give low values",0.97
same,normalized growth,"locus YJL095W, strain BCK1 (second series), hits give low values",0.971
same,normalized growth,"locus YJL095W, strain BCK1, hits give low values",1.01 and 0.962
same,normalized growth,"locus YJL115W, strain asf1, hits give low values",0.966
same,normalized growth,"locus YJL129C, strain trk1, hits give low values",0.924
same,normalized growth,"locus YJL134W, strain LCB3, hits give low values",0.965
same,normalized growth,"locus YJL154C, strain vps35, hits give low values",0.939
same,normalized growth,"locus YJL164C, strain tpk1, hits give low values",0.974
same,normalized growth,"locus YJL166W, strain qcr8, hits give low values",1
same,normalized growth,"locus YJL168C, strain set2, hits give low values",0.953
same,normalized growth,"locus YJL187C, strain SWE1 (second series), hits give low values",1
same,normalized growth,"locus YJR043C, strain POL32, hits give low values",1.02
